Out of some 310,000 compounds screened, about 14,000 (4.5%) showed an effect of 50% or more. Effects have a minus sign here. The full list was thinned out, with strong results kept by preference.
target: human ether-à-go-go-related gene (hERG) potassium channel (human, UniProt Q12809); assay: primary screen, population patch clamp on CHO cells stably expressing hERG; higher = less effect of the substance
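Note: peak tail current of the secondary pulse compared with the same well before compound.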

Sequence of human ether-à-go-go-related gene (hERG) potassium channel (Q12809 whole entry, looked up): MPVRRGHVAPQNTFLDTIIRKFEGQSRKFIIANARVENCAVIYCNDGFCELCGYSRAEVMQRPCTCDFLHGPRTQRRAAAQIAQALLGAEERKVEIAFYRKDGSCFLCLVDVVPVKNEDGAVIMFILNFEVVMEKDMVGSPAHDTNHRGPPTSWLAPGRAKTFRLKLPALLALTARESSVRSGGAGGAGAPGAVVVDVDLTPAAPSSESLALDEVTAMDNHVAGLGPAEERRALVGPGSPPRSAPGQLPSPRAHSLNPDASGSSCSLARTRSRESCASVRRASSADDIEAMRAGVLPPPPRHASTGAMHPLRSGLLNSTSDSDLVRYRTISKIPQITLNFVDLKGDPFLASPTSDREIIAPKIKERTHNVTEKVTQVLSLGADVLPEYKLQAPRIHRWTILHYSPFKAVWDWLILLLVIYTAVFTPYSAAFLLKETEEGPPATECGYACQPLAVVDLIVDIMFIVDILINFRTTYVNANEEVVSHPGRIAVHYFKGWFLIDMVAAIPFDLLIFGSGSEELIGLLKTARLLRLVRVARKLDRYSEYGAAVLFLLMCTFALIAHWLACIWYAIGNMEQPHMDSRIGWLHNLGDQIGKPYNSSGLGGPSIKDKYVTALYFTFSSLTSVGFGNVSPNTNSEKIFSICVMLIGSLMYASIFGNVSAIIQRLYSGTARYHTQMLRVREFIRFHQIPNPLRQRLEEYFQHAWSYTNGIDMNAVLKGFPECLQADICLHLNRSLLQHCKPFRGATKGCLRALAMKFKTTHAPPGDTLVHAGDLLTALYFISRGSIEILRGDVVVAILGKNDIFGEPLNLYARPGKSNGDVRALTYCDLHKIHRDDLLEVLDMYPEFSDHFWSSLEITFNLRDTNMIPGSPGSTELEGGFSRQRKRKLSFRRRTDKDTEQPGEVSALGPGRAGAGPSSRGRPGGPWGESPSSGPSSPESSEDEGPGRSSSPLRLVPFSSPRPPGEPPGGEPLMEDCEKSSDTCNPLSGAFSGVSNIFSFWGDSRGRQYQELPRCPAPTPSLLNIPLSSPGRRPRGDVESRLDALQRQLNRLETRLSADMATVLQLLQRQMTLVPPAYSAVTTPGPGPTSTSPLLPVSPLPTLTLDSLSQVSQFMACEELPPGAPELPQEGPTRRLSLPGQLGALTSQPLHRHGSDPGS

SMILES	hERG current change (%, negative = inhibition) at 10uM
CCc1ccc(Nc2n[n+](-c3ccccc3)c(-c3ccc(OCc4ccccc4)cc3)s2)cc1.[Cl-]	-45.2%
COCCN1CN=C(Nc2nc3ccccc3o2)NC1	13.5%
O=C(Nc1nc2ccccc2n1CCN1CCOCC1)c1ccc(Cl)cc1	1.72%
Cc1ccc(-c2nc3ccccc3o2)cc1NC(=O)Cc1cccs1	18.7%
CCCNCCC(c1ccco1)c1ccccc1OC (stereo not drawn)	-41.8%
Cc1ccc(Cc2c(C)nc3nc(SCC(=O)NCCCN4CCCCCC4)nn3c2C)cc1	-54.8%
Cc1ccnc(NC(=O)C2CCCN(c3ncnc4c3nc3n4CCCCC3)C2)c1 (stereo not drawn)	-45.6%
Cc1ccc(NC(=O)C2CCN(S(=O)(=O)c3ccc4c(c3)CCCC(=O)N4)CC2)cc1N(C)C	-14.7%
CC1CCC2(CC1)NC(=O)N(Cc1cccc(C(F)(F)F)c1)C2=O (stereo not drawn)	12.9%
CN(C)S(=O)(=O)c1ccc(Cl)c(NC(=O)CN2CCc3ccccc3C2)c1	-12.7%
Cc1cccc(-c2nc3c(c(SCC(=O)N(C)C)n2)CCCC3)c1	-21.5%
O=C(c1ccc(F)cc1)N1CCN(C(=O)c2ccc([N+](=O)[O-])cc2)CC1	-63.2%
COCC1CCN(C(=O)c2cc(COc3ccccc3SC)on2)C1 (stereo not drawn)	-33.9%
O=C(O)c1ccc(NC(=S)NC(=O)c2ccc(-c3ccccc3)cc2)cc1	19.4%
Cc1ccccc1OCC(O)CN1CCN(C)CC1.Cl (stereo not drawn)	-0.704%
O=C(CCCn1c(SCc2cccc([N+](=O)[O-])c2)nc2ccccc2c1=O)NCC1CCCO1 (stereo not drawn)	-59.7%
O=C(O)c1cc(S(=O)(=O)NCc2ccco2)c(Cl)cc1Cl	14.9%
CCOc1ccc(CNC(=O)CCS(=O)(=O)Cc2cccc(Cl)c2)cc1OC	-12.1%
N#C/C(=C/c1ccc(Br)s1)C(=O)NCCc1c[nH]c2ccccc12	18.8%
Cc1nn2c(=O)cc(CSc3ccccc3NC(=O)c3ccccc3F)nc2s1	-3.29%
CCn1c(=O)c(C(=O)NCCNCCO)c(O)c2ccccc21.Cl	5.89%
CC1(OC(=O)C2CCCC2)C(=O)C=C2C=C(c3ccsc3)N(C3CC3)C=C2C1=O (stereo not drawn)	16.5%

SMILES	hERG current change (%, negative = inhibition) at 10uM
O=C(CN1CCOCC1)OCCCc1ccccc1	9.77%
Cc1c(C#N)c(NC(=O)CCl)n(Cc2cccs2)c1C	-11.4%
CCc1ccc(NC(=S)NC2CC3CCCC(C2)N3Cc2ccccc2)cc1 (stereo not drawn)	-70.9%
CC1(C)Cc2ccccc2-c2nc3n(c(=O)c21)CCCS3	12.8%
COc1ccc(C(CNC(=O)c2ccco2)N2CCCC2)cc1 (stereo not drawn)	-7.05%
CCOC(=O)c1sc2nc(CSc3ccccc3)nc(NCCN(C)C)c2c1C	-17.4%
CC(=O)c1ccc(Oc2ncnc(N)c2[N+](=O)[O-])cc1	12.4%
CCSCCOC(=O)C1=C(C)NC(=O)NC1c1ccc2c(c1)OCO2 (stereo not drawn)	-13.4%
N#C/C(=C\c1cccc([N+](=O)[O-])c1)C(=O)NCc1cccnc1	-50.8%
O=C(NC1CCCN(CCc2ccccc2)C1)C1CCCC1 (stereo not drawn)	-36.7%
Cc1ccc(-c2cc3nc(-c4ccc(Br)cc4)cc(N)n3n2)cc1	-8.51%
CSCC(=O)N1CCCC(N2CCN(c3ccc(F)cc3)CC2)C1 (stereo not drawn)	-22.9%
Cc1ccc(C(=O)NNC(=O)CSc2nnc(-c3ccncc3)n2-c2ccc(C)cc2)cc1	-51.4%
Cl.O=C(c1ccc(Cl)c(S(=O)(=O)N2CCCCCC2)c1)N1CCN(CCO)CC1	-34.4%
COc1ccccc1CN1CCc2c([nH]c3ccccc23)C1	-23%
O=C(N/C(=C/C=C\c1ccccc1)C(=O)N1CCOCC1)c1ccc(Br)cc1	-64.1%
COC(CNc1ccc([N+](=O)[O-])c(NCC(OC)OC)c1C#N)OC	5.62%
Cc1ccc(-n2c(SCC(=O)Nc3ccc(N4CCOCC4)cc3)nc3ccccc3c2=O)cc1	6.08%
Cc1ccc(CNC(=O)c2ccc(N3CCC4(CC3)CC(c3ccccc3)=NO4)c(NC(=O)c3cccc(C)c3)c2)cc1	-6.37%
Cc1ccc(-n2ncc(C(=O)O)c2C2CCN(C(=O)OC(C)(C)C)CC2)cc1	-3.86%
CCCn1c(SCC(=O)NCc2ccccc2)n[nH]c1=O	7.49%
Cc1nn(Cc2ccc(Cl)cc2)c(C)c1NC(=O)c1cc(C(C)C)on1	5.88%

SMILES	hERG current change (%, negative = inhibition) at 10uM
Cc1oc(-c2ccc(Cl)cc2)nc1CS(=O)CC(=O)NCCCN1CC(C)CC(C)C1 (stereo not drawn)	-65.5%
COc1ccc(-c2nc(CS(=O)CC(=O)NC3CCC(C)CC3)c(C)o2)cc1OC (stereo not drawn)	-34.6%
Cc1cc(C(=O)NN)c(C)o1	10.3%
Cc1cc(C)c(S(=O)(=O)N2CCCC(C(=O)NCc3cccnc3)C2)c(C)c1 (stereo not drawn)	-27%
O=C(NCc1ccc2c(c1)OCO2)c1ccc(CSCc2cccc(Cl)c2)o1	-11.1%
CCCCCCCNC(=O)C1(CC2CC(c3cccc(Br)c3)=NO2)CCN(C(=O)Cc2ccc(F)cc2)CC1 (stereo not drawn)	-7.08%
CN1CCN(C(=S)NC(=O)c2ccccc2Br)CC1	11.2%
CCc1ccccc1NC(=O)CCS(=O)(=O)c1ccc(OC)cc1	7.48%
Cc1cc(C)c2nc(N3CCC(C(=O)NCCCN4CC(C)CC(C)C4)CC3)sc2c1 (stereo not drawn)	-71.8%
Cc1[nH]c(-c2ccc(F)cc2)cc1C(=O)N1CCN(c2ccccc2F)CC1	-70.3%
Cc1cccc(C)c1NC(=O)C(=O)NCCOc1ccc(Cl)cc1	-26%
Cc1onc(-c2c(F)cccc2Cl)c1C(=O)c1ccccc1O	-0.367%
CC1=C(C(N)=O)C(c2cccs2)n2nc(-c3cccc(Cl)c3)nc2N1 (stereo not drawn)	-24.9%
CCCCN(C)CCC(=O)Nc1ccc(C)cc1.Cl	-14.8%
COc1cc2c(cc1OC)C(c1ccccc1F)OC(=O)C2 (stereo not drawn)	6.96%
CCN1CCN(c2nc(-c3ccccc3)nc3ccccc23)CC1	-63%
COc1ccccc1C(=O)OCC(=O)Nc1cc(S(=O)(=O)N2CCOCC2)ccc1N1CCCC1	-7.82%
COC(=O)c1cc2c(ccn2-c2ccc(F)cc2)n1CC(=O)C(C)(C)C	14.3%
Cc1cccc(CNc2ccc(C(CC(N)=O)NC(=O)Cc3cccc4ccccc34)cc2[N+](=O)[O-])c1 (stereo not drawn)	7.02%
CCOc1ccc(Nc2nc(N)c([N+](=O)[O-])c(N3CCN(C)CC3)n2)cc1	-48.3%
CN1CCN(CC(O)COc2ccccc2)CC1 (stereo not drawn)	-0.905%
COc1ccc(C(=O)NC(C)c2nnc(SCC(=O)Nc3nc4ccccc4s3)n2C)cc1 (stereo not drawn)	-59.4%

SMILES	hERG current change (%, negative = inhibition) at 10uM
O=C(CN1CCCCCC1)NC(c1ccccc1)c1ccccc1.O=C(O)C(=O)O	-57.7%
O=C(CSc1nc2c(sc3ccccc32)c(=O)n1Cc1ccccc1)NCC1CCCO1 (stereo not drawn)	16.8%
CCOC(=O)Cc1csc(NS(=O)(=O)Cc2ccccc2)n1	3.54%
CN(C)CCN(Cc1ccccc1)c1ccccn1.Cl	-48.6%
COC(=O)c1cc(-c2ccccc2)n(CCN)c1C.Cl	-3.56%
Cc1cc(C)c(CN2CCCC(CNC(=O)c3ccc(F)cc3)C2)c(-n2cccn2)c1 (stereo not drawn)	-75.6%
COc1ccc(S(=O)(=O)N2CCN(Cc3cccc(F)c3)CC2)cc1	-3.34%
COc1cc(C)c(S(=O)(=O)NOCc2ccc([N+](=O)[O-])cc2)c(C)c1C	8.43%
CC(C)(C)NC(=O)CSC(=Nc1cccc(F)c1)NC#N	8.94%
OC(CN1CCN(c2ccc(F)cc2)CC1)c1ccc(Cl)cc1 (stereo not drawn)	-37.9%
COc1ccc(-c2nc(NC(=O)CSCCO)sc2C)cc1	-4.57%
COc1ccccc1N1CCN(Cc2c(F)cccc2F)CC1	-18%
O=C(O)C(=O)O.O=[N+]([O-])c1ccc(OCCN2CCCCCC2)cc1	-86.1%
O=C(COc1cccc(-n2cnnn2)c1)Nc1ccc([N+](=O)[O-])cc1	-43.6%
CSc1nc2nc(-c3ccc(F)cc3)c(CCN3CCN(C)CC3)cn2n1	-2.66%
Cl.Clc1cccc(OCCN2CCCC2)c1	2.13%
O=C(NCCC(=O)N1CCN(c2ncccn2)CC1)c1ccccc1	11.6%
CCc1ccc(NC(=O)CC2C(=O)NCCN2C(=O)c2ccc(F)cc2)cc1 (stereo not drawn)	-55.4%
O=C(N/N=C\c1ccc2c(c1)OCO2)c1ccc(Cn2cc(Br)c([N+](=O)[O-])n2)o1	-8.65%
CCOC(=O)CSc1nc2cc(C(=O)OC)ccc2c(=O)n1CCN1CCOCC1	-38.4%
COc1cccc(N2CCN(CC(=O)Nc3ccccc3C(=O)NCCc3ccccc3)CC2)c1	89.9%
